Screens: PubChem BioAssay, The Scripps Research Institute Molecular Screening Center
Shown are actives, neighbours in structure and some others; about 5.7% of the full set was active somewhere.
hgDAF-12 ag: H. glycines DAF-12 receptor agonists, primary screen, cell-based, luminescence, HEK293, GAL4 fusion, UAS-luciferase; actives 1.8% (n = 370,000); HEK293 GAL4-hgDAF12 UAS-luciferase reporter, agonist luminescence; normalized to butyrate control; AID 687014, 2013; Nuclear hormone receptor DAF-12 (Heterodera glycines), GAL4 fusion; activation, % at 6.8 µM;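 active = activation above a cutoff set at the mean of all screened compounds plus 3 SD, cut at about 10% in these data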
DAX1 inh-1: DAX1 (NR0B1) inhibitors on StAR promoter, primary screen, cell-based, luminescence, SF-1 (NR5A1), full-length DAX-1 | HEK293T StAR-luciferase reporter, SF-1/DAX-1 repression relief | inhibition, % at 6.8 µM | actives 1.1% (n = 370,000) | AID 652010, 2013;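 active = inhibition above the mean over all tested compounds plus 3 SD, cut at about 3.6% in these data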;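 note: higher inhibition means more luminescence from relief of DAX-1 repression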
ssDAF12 agonist: S. stercoralis DAF-12 nuclear receptor activators, primary screen, cell-based, luminescence, HEK293, GRIP1 co-expression, lit1-tk-luc. Nuclear hormone receptor DAF-12 (Strongyloides stercoralis). HEK293 ssDAF-12/GRIP1 lit1-tk-luc reporter; % of 3 µM dafachronic acid response. activation, % at 6.8 µM. actives 1% (n = 370,000). AID 652126, 2013;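 active = activation above the mean over all tested compounds plus 3 SD, cut at about 0.9% in these data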
hcDAF12 agonist: H. contortus DAF-12 nuclear receptor activators, primary screen, cell-based, luminescence, HEK293, lit1-tk-luc reporter; HEK293 hcDAF-12 lit1-tk-luc reporter; 0% DMSO, 100% Δ7-dafachronic acid; activation, % at 6.8 µM; actives 1.4% (n = 370,000); AID 652067, 2013;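 active = activation above the mean of all tested compounds plus 3 SD, cut at about 5.5% in these data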
DAX1 inh-2: DAX1 (NR0B1) inhibitors, primary screen, cell-based, HEK293, Gal4-DAX1, luciferase luminescence. inhibition, % at 6.75 µM. actives 0.99% (n = 340,000). Nuclear receptor subfamily 0 group B member 1 (Homo sapiens), P51843. HEK293 Gal4-DAX1 luciferase reporter;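 active = inhibition above the mean over all tested compounds plus 3 SD, cut at about 4.2% in these data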;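 note: inhibition shows as a rise in luminescence from relieved DAX1 repression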
Target sequence (P51843 207-470 limits assumed): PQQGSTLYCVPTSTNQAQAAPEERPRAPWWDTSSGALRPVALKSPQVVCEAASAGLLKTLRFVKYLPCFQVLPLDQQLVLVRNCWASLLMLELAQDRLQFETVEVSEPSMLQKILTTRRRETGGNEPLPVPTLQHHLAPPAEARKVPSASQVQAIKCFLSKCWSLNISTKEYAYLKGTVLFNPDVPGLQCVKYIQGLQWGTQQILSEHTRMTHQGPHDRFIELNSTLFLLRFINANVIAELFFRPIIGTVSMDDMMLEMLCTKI
AHR act: AHR activators, primary screen, cell-based, luminescence, luciferase reporter, human; AID 2796, 2010; actives 2.5% (n = 320,000); AHR-responsive luciferase reporter cells; activation, % at 5 µM; Aryl hydrocarbon receptor (Homo sapiens), P35869; in the data active = activation above about 47%
Numbers stand for hits; ! = not active in a repeat.

Screening COc1ccc(CN2C(=O)c3ccccc3C2c2nnnn2C(C)C)cc1 (stereo unspecified) returned hgDAF-12 ag inactive, DAX1 inh-1 inactive, ssDAF12 agonist inactive and hcDAF12 agonist inactive.
`Cc1cccc(NC(=O)Nc2ccncc2)c1` gave hgDAF-12 ag inactive, DAX1 inh-1 inactive, ssDAF12 agonist 1.1, hcDAF12 agonist inactive, DAX1 inh-2 inactive and AHR act 53.
Cn1cc(/C=N/NC(=O)c2cccc([N+](=O)[O-])c2)c2ccccc21 was read as hgDAF-12 ag inactive, DAX1 inh-1 inactive, ssDAF12 agonist inactive, hcDAF12 agonist inactive, DAX1 inh-2 inactive and AHR act 68.8.
`O=S1(=O)C=C(Sc2ccc(Cl)cc2)c2ccccc2C1Cc1ccc(F)cc1` (stereo unspecified) gave hgDAF-12 ag inactive, DAX1 inh-1 inactive, ssDAF12 agonist inactive and hcDAF12 agonist inactive.
Screening COc1ccc(-c2noc(-c3cc4ccccc4oc3=O)n2)cc1 returned AHR act inactive.
For CC(C)(C)OC(=O)C[C@H]1C/C=C\C[C@@H](CC(=O)N[C@@H](CO)Cc2ccccc2)C(=O)NC[C@@H](c2ccccc2)OC1=O the results were hgDAF-12 ag inactive, DAX1 inh-1 inactive, ssDAF12 agonist inactive, hcDAF12 agonist inactive, DAX1 inh-2 inactive and AHR act inactive.
`CCOc1ccc(-c2nnc(-c3ccco3)o2)cc1OCC` gave hgDAF-12 ag inactive, DAX1 inh-1 inactive, ssDAF12 agonist inactive, hcDAF12 agonist inactive, DAX1 inh-2 7.7 and AHR act inactive.
Screening CCOC(=O)C1CCCN(c2c(NCCN3CCCCC3CC)c(=O)c2=O)C1 (stereo unspecified) returned hgDAF-12 ag inactive, DAX1 inh-1 inactive, ssDAF12 agonist inactive, hcDAF12 agonist inactive, DAX1 inh-2 inactive and AHR act inactive.
`CN1C(=S)SC(N(O)C(=O)Nc2cccc3ccccc23)C1(C)C` (stereo unspecified) gave hgDAF-12 ag inactive, DAX1 inh-1 inactive, ssDAF12 agonist inactive, hcDAF12 agonist inactive, DAX1 inh-2 inactive and AHR act 75.
`CN1C(=S)SC(N(O)C(=O)Nc2ccccc2)C1(C)C` (stereo unspecified) gave hgDAF-12 ag inactive, DAX1 inh-1 inactive, ssDAF12 agonist inactive, hcDAF12 agonist inactive, DAX1 inh-2 inactive and AHR act inactive.
CC(=O)NCCc1ccc(C(=O)CSc2nnc(C3CC3)n2C2CC2)cc1 was read as hgDAF-12 ag inactive, DAX1 inh-1 4.5, ssDAF12 agonist inactive, hcDAF12 agonist inactive, DAX1 inh-2 inactive and AHR act inactive.
`O=C(Nc1ccccc1F)Nc1cc(Cl)ccc1-n1cncn1` gave hgDAF-12 ag inactive, DAX1 inh-1 inactive, ssDAF12 agonist inactive, hcDAF12 agonist inactive, DAX1 inh-2 inactive and AHR act inactive.
`COc1ccc(C(CNC(=O)c2oc3ccccc3c2C)N2CCCC2)cc1` (stereo unspecified) gave hgDAF-12 ag inactive, DAX1 inh-1 inactive, ssDAF12 agonist inactive, hcDAF12 agonist inactive, DAX1 inh-2 inactive and AHR act 47.5.
For COc1ccccc1NC(=O)/C(C#N)=C/c1cccn1C the results were hgDAF-12 ag inactive, DAX1 inh-1 inactive, ssDAF12 agonist inactive, hcDAF12 agonist inactive, DAX1 inh-2 inactive and AHR act inactive.
`COc1cc(C(C)=O)ccc1OCC(O)CN(CCO)Cc1ccccc1` (stereo unspecified) gave hgDAF-12 ag inactive, DAX1 inh-1 inactive, ssDAF12 agonist inactive, hcDAF12 agonist inactive, DAX1 inh-2 7.2 and AHR act inactive.
O=C1NC(=O)/C(=C/c2ccc(O)cc2)S1 was read as hgDAF-12 ag 13.9, DAX1 inh-1 inactive, ssDAF12 agonist inactive, hcDAF12 agonist inactive, DAX1 inh-2 inactive and AHR act inactive.
Screening O=C(CSc1cccs1)Nc1cccc2ccccc12 returned hgDAF-12 ag 10.7, DAX1 inh-1 inactive, ssDAF12 agonist inactive, hcDAF12 agonist inactive, DAX1 inh-2 inactive and AHR act inactive.
For COc1ccc(OCC(=O)N/N=C(\C)c2cccs2)cc1 the results were hgDAF-12 ag inactive, DAX1 inh-1 inactive, ssDAF12 agonist inactive, hcDAF12 agonist inactive, DAX1 inh-2 inactive and AHR act inactive.
Cn1c(N)nc2nc(CCc3ccccc3)c(=O)[nH]c2c1=O was read as hgDAF-12 ag inactive, DAX1 inh-1 inactive, ssDAF12 agonist inactive, hcDAF12 agonist inactive, DAX1 inh-2 inactive and AHR act inactive.
Screening Nc1nc(-c2cc3ccccc3o2)cs1 returned hgDAF-12 ag inactive, DAX1 inh-1 inactive, ssDAF12 agonist inactive, hcDAF12 agonist inactive, DAX1 inh-2 5.2 and AHR act inactive.
For CC1=CCC(C(=O)O)C(C(=O)Nc2nc3ccc(S(C)(=O)=O)cc3s2)C1 (stereo unspecified) the results were hgDAF-12 ag inactive, DAX1 inh-1 inactive, ssDAF12 agonist inactive, hcDAF12 agonist inactive, DAX1 inh-2 inactive and AHR act inactive.
CCOc1ccc(NC(=O)CSc2nc3ccccc3c(=O)n2CCCC(=O)NCCCN2CCCC2=O)cc1 was read as hgDAF-12 ag inactive, DAX1 inh-1 inactive, ssDAF12 agonist inactive, hcDAF12 agonist inactive, DAX1 inh-2 inactive and AHR act inactive.
For CCOc1ccccc1OCC(=O)Nc1nc2ccccc2[nH]1 the results were hgDAF-12 ag inactive, DAX1 inh-1 inactive, ssDAF12 agonist inactive, hcDAF12 agonist inactive, DAX1 inh-2 inactive and AHR act inactive.
`Cc1cc(C)cc(NC(=S)/N=C(\N)Nc2nc(C)c3ccccc3n2)c1` gave hgDAF-12 ag inactive, DAX1 inh-1 inactive, ssDAF12 agonist inactive, hcDAF12 agonist inactive, DAX1 inh-2 inactive and AHR act inactive.
Screening Cn1c(=O)n(CC(=O)O)c(=O)c2c1nc1n2CCS1 returned hgDAF-12 ag inactive, DAX1 inh-1 inactive, ssDAF12 agonist inactive, hcDAF12 agonist inactive, DAX1 inh-2 6.4! and AHR act inactive.
`CCN(CC)C(=O)CC[C@@H]1CC[C@]2(CCCN(C(=O)C3CCCCC3)C2)O1` gave hgDAF-12 ag inactive, DAX1 inh-1 inactive, ssDAF12 agonist inactive and hcDAF12 agonist inactive.
CCN(CC)CCCn1c2c(c(SCC(=O)Nc3nccs3)nc1=O)CCC2 was read as hgDAF-12 ag inactive, DAX1 inh-1 inactive, ssDAF12 agonist inactive, hcDAF12 agonist inactive, DAX1 inh-2 inactive and AHR act inactive.
`CCOc1ncccc1C(=O)NCc1ccccc1Cl` gave hgDAF-12 ag inactive, DAX1 inh-1 inactive, ssDAF12 agonist inactive, hcDAF12 agonist inactive, DAX1 inh-2 5.7 and AHR act inactive.
